Among the data in PubChem BioAssay (EPA / NIEHS) are outcome and AC50 values, retold here.

Experiment [1] in a line: CLD_ACTIN_6hr: CellzDirect (CLD) Gene Expression Assay for Baseline Control (Actin) at 6 hours (AID 2283676).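 Also: active means increased actin mRNA relative to DMSO vehicle.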 In short, it runs like this:
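Baseline actin transcript level measured by qNPA (S1 nuclease protection, chemiluminescence) in human hepatocyte cultures 6 h after chemical exposure; 0.2% DMSO vehicle as reference, cytotoxicity noted from morphology.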

Read-out in experiment [2]: Cytochrome P450 2B6 (Homo sapiens) (UniProt P20813)
The experiment in a line: CLD_CYP2B6_6hr: CellzDirect (CLD) Gene Expression Assay for xenobiotic metabolism (CYP2B6) at 6 hours (AID 2283677).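 Also: actives raise CYP2B6 transcript above DMSO baseline so AC50 marks an inducer.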 Summed up: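 CYP2B6 transcript levels, read by chemiluminescent qNPA, were fitted for increase versus DMSO baseline; cultured human liver hepatocytes from two donor preparations were harvested 6 h after exposure to test chemicals at multiple concentrations.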

Read-out in experiment [3]: Cytochrome P450 2C19 (Homo sapiens) (UniProt P33261)
Briefly: CLD_CYP2C19_6hr: CellzDirect (CLD) Gene Expression Assay for xenobiotic metabolism (CYP2C19) at 6 hours (AID 2283678). In short, it runs like this:
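CYP2C19 transcript induction was quantified by quantitative nuclease protection assay with chemiluminescent read-out, 6 h after dosing. Cells were primary human hepatocytes from two donor preparations, given fresh dosing solutions daily in 0.2% DMSO vehicle. Activity was relative to DMSO.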

Experiment [4] in a line: CCTE_Padilla_ZF_144hpf_TERATOSCORE: (Legacy) CCTE's 144 Hour Post-fertilization zebrafish Assay Teratoscore, Padilla Lab (AID 2283679; active = hit-call score of the fitted dose curve at least 0.9, where 1 is the maximum; inactive = score below 0.9;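 as to AC50: zebrafish embryos with chorions exposed by immersion from 6-8 hpf to 5 dpf with daily renewal; teratogenicity score from eye scoring of death hatching and malformations at 144 hpf; higher score means more developmental defects relative to DMSO baseline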). In short, it runs like this: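 Larvae scored by eye at 144 hpf for death, hatching and malformations after a day in clean Hanks'. Before that, daily-renewed exposure at 80 uM (0.4% DMSO, 26C) from roughly 6-8 hpf through 5 dpf, 4 embryos per chemical.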

Read-out in experiment [5]: xenobiotic metabolism (CYP1A2), CYP1A2 (gene 1544)
The experiment in a line: CLD_CYP1A2_24hr: CellzDirect (CLD) Gene Expression Assay for xenobiotic metabolism (CYP1A2) at 24 hours (AID 2283683). In short, it runs like this:
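CYP1A2 mRNA induction measured by quantitative nuclease protection (chemiluminescent) in human primary hepatocytes 24 h after multi-concentration chemical dosing with daily fresh solutions. DMSO (0.2%) baseline; positive-direction fitting; morphology-based cytotoxicity noted.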

Read-out in experiment [6]: Broad substrate specificity ATP-binding cassette transporter ABCG2 (Homo sapiens) (UniProt Q9UNQ0)
The experiment in a line: CLD_ABCG2_24hr: CellzDirect (CLD) Gene Expression Assay for ABC Transporter (ABCG2) at 24 hours (AID 2283685). Summed up: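 ABCG2 mRNA induction, read as gain of chemiluminescent signal over 0.2% DMSO, was measured by quantitative nuclease protection at 24 h. Cultured human liver hepatocytes were given fresh dosing solutions of test chemicals at several concentrations each day.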

Read-out in experiment [7]: Cytochrome P450 2C9 (Homo sapiens) (UniProt P11712)
Briefly: CLD_CYP2C9_24hr: CellzDirect (CLD) Gene Expression Assay for xenobiotic metabolism (CYP2C9) at 24 hours (AID 2283688).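 As to AC50: potency for induction meaning a rise in CYP2C9 mRNA over DMSO vehicle.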 Summed up:
(§1)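 Induction of CYP2C9 mRNA was quantified by quantitative nuclease protection assay (chemiluminescence), gain of signal versus 0.2% DMSO vehicle, 24 h after dosing. Human primary hepatocytes (two donors) received fresh chemical daily at multiple concentrations; morphology-based cytotoxicity flagged yes/no.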

Read-out in experiment [8]: Cytochrome P450 3A4 (Homo sapiens) (UniProt P08684)
Briefly: CLD_CYP3A4_24hr: CellzDirect (CLD) Gene Expression Assay for xenobiotic metabolism (CYP3A4) at 24 hours (AID 2283689). Summed up:
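CYP3A4 mRNA induction read by quantitative nuclease protection (chemiluminescence) 24 hr after dosing. Cultured human hepatocytes (two donor preparations) treated daily, vehicle 0.2% DMSO; phase-contrast morphology annotates cytotoxicity.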

Read-out in experiment [9]: sulfotransferase (SULT2A), SULT2A1 (gene 6822)
Briefly: CLD_SULT2A_24hr: CellzDirect (CLD) Gene Expression Assay for sulfotransferase (SULT2A) at 24 hours (AID 2283694). Summed up:
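mRNA is measured by qNPA: probe hybridisation, S1 nuclease digestion, chemiluminescence, in lysates from human primary hepatocytes harvested 24 h after daily dosing. Vehicle was 0.2% DMSO. Phase-contrast microscopy flagged cytotoxicity (yes/no).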

Read-out in experiment [10]: glucuronosyltransferase (UGT1A1), UGT1A1 (gene 54658)
The experiment in a line: CLD_UGT1A1_24hr: CellzDirect (CLD) Gene Expression Assay for glucuronosyltransferase (UGT1A1) at 24 hours (AID 2283696). In short, it runs like this:
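UGT1A1 transcript induction was measured by quantitative nuclease protection assay (chemiluminescence) in human hepatocyte cultures 24 h after daily fresh dosing, with 0.2% DMSO as vehicle and baseline.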

Read-out in experiment [11]: ABC Transporter (ABCB11), ABCB11 (gene 8647)
Briefly: CLD_ABCB11_48hr: CellzDirect (CLD) Gene Expression Assay for ABC Transporter (ABCB11) at 48 hours (AID 2283697). In short, it runs like this: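 Induction of ABCB11 mRNA relative to 0.2% DMSO, measured at 48 h by qNPA chemiluminescence. Cultured human hepatocytes (two donors) received fresh dosing solutions at several concentrations on two consecutive days.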

Read-out in experiment [12]: ABC Transporter (ABCB1), ABCB1 (gene 5243)
The experiment in a line: CLD_ABCB1_24hr: CellzDirect (CLD) Gene Expression Assay for ABC Transporter (ABCB1) at 24 hours (AID 2283684). Summed up: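 ABCB1 mRNA induction versus 0.2% DMSO vehicle was read by qNPA chemiluminescence at 24 h. Cultured human hepatocytes from two donor preparations received daily fresh dosing, and phase-contrast cytotoxicity calls were annotated alongside the data.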

Read-out in experiment [13]: Cytochrome P450 2B6 (Homo sapiens) (UniProt P20813)
Briefly: CLD_CYP2B6_24hr: CellzDirect (CLD) Gene Expression Assay for xenobiotic metabolism (CYP2B6) at 24 hours (AID 2283686). In short, it runs like this:
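qNPA chemiluminescent measurement of mRNA at 24 hours in human primary hepatocyte cultures from two donor preparations, with daily fresh dosing and 0.2% DMSO vehicle as baseline. Morphology-based cytotoxicity flagged yes/no.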

Read-out in experiment [14]: Cytochrome P450 3A4 (Homo sapiens) (UniProt P08684)
The experiment in a line: CLD_CYP3A4_6hr: CellzDirect (CLD) Gene Expression Assay for xenobiotic metabolism (CYP3A4) at 6 hours (AID 2283680). Summed up:
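CYP3A4 mRNA induction, 6 h after dosing of cultured primary human hepatocytes from two donors, read by quantitative nuclease protection (qNPA, chemiluminescence). Vehicle 0.2% DMSO as baseline; morphology-based cytotoxicity annotated yes/no.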

Read-out in experiment [15]: Cytochrome P450 2C19 (Homo sapiens) (UniProt P33261)
Briefly: CLD_CYP2C19_24hr: CellzDirect (CLD) Gene Expression Assay for xenobiotic metabolism (CYP2C19) at 24 hours (AID 2283687).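 Also: activity means mRNA induction above DMSO vehicle baseline.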 In short, it runs like this:
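CYP2C19 mRNA was quantified by qNPA chemiluminescence after 24 h of daily dosing of cultured human primary hepatocytes from two donors; vehicle was 0.2% DMSO, and increases over DMSO baseline were fitted.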

Read-out in experiment [16]: ABC Transporter (ABCB1), ABCB1 (gene 5243)
The experiment in a line: CLD_ABCB1_48hr: CellzDirect (CLD) Gene Expression Assay for ABC Transporter (ABCB1) at 48 hours (AID 2283695). Summed up:
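ABCB1 mRNA was measured by quantitative nuclease protection assay (chemiluminescence) 48 h after dosing. Human hepatocyte cultures from two separate donors received fresh dosing solutions daily for two days, with 0.2% DMSO as vehicle. Positive-direction fit against DMSO.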

Read-out in experiment [17]: xenobiotic metabolism (CYP2C9), CYP2C9 (gene 1559)
Briefly: CLD_CYP2C9_24hr: CellzDirect (CLD) Gene Expression Assay for xenobiotic metabolism (CYP1A2) at 24 hours (AID 2283688).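 As to AC50: potency for induction meaning a rise in CYP2C9 mRNA over DMSO vehicle.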 Summed up: as §1

Read-out in experiment [18]: alkyl and aryl transferase (GSTA2), GSTA2 (gene 2939)
Briefly: CLD_GSTA2_24hr: CellzDirect (CLD) Gene Expression Assay for alkyl and aryl transferase (GSTA2) at 24 hours (AID 2283693). Summed up:
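GSTA2 transcript levels were quantified by quantitative nuclease protection assay in primary human hepatocytes 24 h after daily dosing with fresh solutions at multiple concentrations; 0.2% DMSO vehicle as baseline, cytotoxicity flagged morphologically.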

Results filed as inconclusive are left out. Calls of active or inactive are those of the source. The calls were made as follows, unless noted: active = hit-call score of the fitted dose curve at least 0.9, where 1 is the maximum; inconclusive = response in the unintended direction; inactive = score below 0.9.

Cytochrome P450 2C19 (Homo sapiens), sequence (P33261 whole entry, looked up): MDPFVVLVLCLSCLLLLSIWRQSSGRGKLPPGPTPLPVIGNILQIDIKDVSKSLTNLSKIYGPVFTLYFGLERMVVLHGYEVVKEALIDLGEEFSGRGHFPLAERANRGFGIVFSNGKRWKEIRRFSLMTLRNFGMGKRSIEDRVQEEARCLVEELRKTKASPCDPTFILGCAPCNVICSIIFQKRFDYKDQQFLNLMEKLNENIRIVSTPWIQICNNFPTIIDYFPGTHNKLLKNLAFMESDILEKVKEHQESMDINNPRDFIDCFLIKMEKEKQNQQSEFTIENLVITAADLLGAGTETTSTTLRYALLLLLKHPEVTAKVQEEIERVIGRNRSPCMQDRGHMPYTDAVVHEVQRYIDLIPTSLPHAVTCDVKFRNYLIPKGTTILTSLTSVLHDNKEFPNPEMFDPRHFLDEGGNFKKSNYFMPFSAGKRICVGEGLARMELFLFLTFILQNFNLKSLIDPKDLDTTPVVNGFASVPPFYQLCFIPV
Broad substrate specificity ATP-binding cassette transporter ABCG2 (Homo sapiens), sequence (Q9UNQ0 whole entry, looked up): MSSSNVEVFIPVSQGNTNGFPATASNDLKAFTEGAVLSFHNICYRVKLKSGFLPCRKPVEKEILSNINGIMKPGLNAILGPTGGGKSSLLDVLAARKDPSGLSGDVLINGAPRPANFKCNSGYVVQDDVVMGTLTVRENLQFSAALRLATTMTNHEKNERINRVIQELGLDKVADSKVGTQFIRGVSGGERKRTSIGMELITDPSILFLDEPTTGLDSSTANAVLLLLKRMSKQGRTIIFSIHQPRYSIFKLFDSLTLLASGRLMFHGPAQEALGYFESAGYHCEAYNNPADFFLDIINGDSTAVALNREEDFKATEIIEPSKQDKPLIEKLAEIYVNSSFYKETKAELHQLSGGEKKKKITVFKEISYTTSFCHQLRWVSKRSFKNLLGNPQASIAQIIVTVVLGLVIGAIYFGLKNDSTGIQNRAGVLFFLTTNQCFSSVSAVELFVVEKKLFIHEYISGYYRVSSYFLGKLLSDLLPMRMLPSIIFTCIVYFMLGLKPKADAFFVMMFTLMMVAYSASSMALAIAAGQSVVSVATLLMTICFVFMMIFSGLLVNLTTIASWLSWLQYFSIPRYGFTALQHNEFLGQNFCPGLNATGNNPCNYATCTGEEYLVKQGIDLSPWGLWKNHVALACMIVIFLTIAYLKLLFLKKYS
Cytochrome P450 3A4 (Homo sapiens), sequence (P08684 whole entry, looked up): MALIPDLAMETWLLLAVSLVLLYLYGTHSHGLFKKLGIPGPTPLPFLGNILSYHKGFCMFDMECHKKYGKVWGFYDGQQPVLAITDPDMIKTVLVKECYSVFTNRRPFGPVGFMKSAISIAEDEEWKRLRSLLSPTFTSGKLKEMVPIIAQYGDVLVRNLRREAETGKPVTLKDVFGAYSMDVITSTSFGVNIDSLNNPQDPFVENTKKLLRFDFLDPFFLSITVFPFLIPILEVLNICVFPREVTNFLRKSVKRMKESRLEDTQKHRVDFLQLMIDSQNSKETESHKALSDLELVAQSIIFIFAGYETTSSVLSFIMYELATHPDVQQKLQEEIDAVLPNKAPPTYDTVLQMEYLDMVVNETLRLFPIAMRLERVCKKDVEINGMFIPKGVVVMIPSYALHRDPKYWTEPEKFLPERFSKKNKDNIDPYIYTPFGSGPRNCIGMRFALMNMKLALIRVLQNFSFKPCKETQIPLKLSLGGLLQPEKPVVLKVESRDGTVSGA

Regarding `CCOP(=O)(OCC)Oc1nc(Cl)c(Cl)cc1Cl`, the result in experiment [1], in experiment [3], in experiment [6], in experiment [7], in experiment [9] and in [10] was inactive. Moreover, the molecule was classed as inactive in [11]. Also, the AC50 – broadly, the midpoint of the concentration-response curve, whichever way the signal moves – was 7.26 µM (active) in [2], 0.485 µM (active) in experiment [4], 3.42 µM (active) in [5] and 3.97 µM (active) in [8].
For `CC(C)NC(=O)N1CC(=O)N(c2cc(Cl)cc(Cl)c2)C1=O`, the molecule was classed as inactive in [1], in experiment [12], in experiment [7], in [9] and in experiment [10]. Moreover, the AC50 in experiment [2] is 20 µM (active); in [4], 74.4 µM (active); in experiment [8], 9.31 µM (active).
For `O=C(Nc1ccccc1-c1ccc(Cl)cc1)c1cccnc1Cl`, the call in experiment [1], in experiment [3], in experiment [9] and in [10] was inactive. The concentration at half-maximal activity (AC50) in experiment [2] was 0.504 µM (active); in experiment [4], 3.12 µM (active).
In the case of `COC(=O)N(C(=O)N1CO[C@@]2(C(=O)OC)Cc3cc(Cl)ccc3C2=N1)c1ccc(OC(F)(F)F)cc1`, the molecule was classed as inactive in [1], in experiment [12], in [9] and in experiment [10]. The AC50 in experiment [2] was 2.09 µM (active); in [4] it was 1.57 µM (active); in [13] it was 1.9 µM (active); in experiment [8] it was 6.53 µM (active).
Take `CCCCC(C#N)(Cn1cncn1)c1ccc(Cl)cc1` (configuration not stated): the molecule was classed as inactive in experiment [1], in [3], in [6], in [9] and in [10]. The AC50 is 2.77 µM (active) in experiment [2], 62.6 µM (active) in experiment [4], 2.99 µM (active) in experiment [14] and 9.54 µM (active) in experiment [8].
`Clc1cccc(C(Cl)(Cl)Cl)n1`: the outcome in experiment [1], in experiment [3], in experiment [4], in experiment [14], in [5] and in experiment [6] was inactive. Besides, the molecule was classed as inactive in [15], in experiment [7], in [8], in experiment [9], in experiment [16] and in [10]. Moreover, the AC50 in experiment [2] was 1.9 µM (active).
As for `COP(=S)(OC)SCn1nnc2ccccc2c1=O`, the outcome in experiment [1], in [6], in experiment [7], in [9] and in experiment [11] was inactive. In addition, the half-maximal activity concentration (AC50) in experiment [2] was 0.448 µM (active); in experiment [4] it was 15.2 µM (active); in experiment [8] it was 20 µM (active); in experiment [10], 9.43 µM (active).
Consider `CCNP(=S)(OC)O/C(C)=C/C(=O)OC(C)C` (configuration not stated), for which the call in experiment [1], in experiment [12], in experiment [7] and in experiment [9] was inactive. The AC50 in experiment [2] is 0.84 µM (active); in [4], 40.6 µM (active); in [13], 0.981 µM (active); in experiment [8], 1.94 µM (active); in experiment [10], 1.7 µM (active).
For `CCC(C)n1c(=O)[nH]c(C)c(Br)c1=O` (configuration not stated), the figures for the concentration at half-maximal activity (AC50) in [2] and in experiment [5] were 3.08 µM (active) and 7.45 µM (active), respectively. Besides, the call in experiment [4] and in [8] was inactive.
Regarding `CS(=O)(=O)c1ccc(C(=O)C2C(=O)CCCC2=O)c([N+](=O)[O-])c1`, the result in experiment [1], in experiment [13], in experiment [15], in experiment [8], in experiment [18] and in [11] was inactive. Besides, the results for the AC50 in experiment [4] and in experiment [17] were 14.4 µM (active) and 0.000305 µM (active), respectively.
In the case of `CCOc1cc(C(C)(C)C)ccc1C1COC(c2c(F)cccc2F)=N1` (configuration not stated), the AC50 is 4.69 µM (active) in [2], 1.9 µM (active) in [4], 4.26 µM (active) in experiment [14] and 1.9 µM (active) in experiment [8]. For the same molecule, the molecule was classed as inactive in experiment [7], in experiment [9] and in experiment [10].
